Measured values: PubChem BioAssay AID720565 (National Center for Advancing Translational Sciences (NCATS), 2013)
Several values for one entry are separate records, joined by “and”; a condition that tells them apart may be missing. Equal entries are not always repeated. Results filed as inconclusive are left out. Activity calls are given as the source filed them. The call rests on the fitted dose curve; in most records, active means well fitted activation curve with a large enough effect; inconclusive means small, poorly fitted or top-dose-only effect; inactive means no such curve, though single readings can be large or run the other way.

Assay: qHTS for small molecules that induce genotoxicity in ELG1 expressing cells: Confirmatory Assay for Cherry-picked Compounds; further: nearly all actives have a fitted effect of over 35% in size
How it was run: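 Cells carrying the ELG1-luciferase reporter were exposed to compound for 16 hr at 37 C, 5% CO2, at 2,000 cells per well. Rise in luciferase activity, read with ONE-Glo after 30 min at room temperature, indicates genotoxic stress.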
Potency means the concentration at half of the fitted maximal effect.

Row | SMILES | Potency
1 | COc1ccc(S(=O)(=O)Nc2cccc3cccnc23)c([N+](=O)[O-])c1 | inactive
2 | COc1ccc(-c2cnc(-c3cccnc3)o2)cc1 | 15.8 µM (active)
3 | CCn1c(=O)n(CC)c2cc(S(=O)(=O)N3CCC(c4ccccc4)CC3)ccc21 | inactive
4 | CN(C)c1ccc(C=Nc2cncc3ccccc23)cc1 | 0.889 µM (active)
5 | O=S(=O)(c1c(F)cccc1F)N1CCN(S(=O)(=O)c2c(F)cccc2F)CC1 | 15.8 µM (active)
6 | C(=C\c1nc2ccccc2s1)/c1ccc2c(c1)OCO2 | 0.141 µM (active)
7 | CCOC(=O)c1cc(-c2ccc([N+](=O)[O-])cc2)nc2c1c(=O)[nH]c(=O)n2Cc1ccccc1 | 11.2 µM (active)
8 | COCCn1c(C)cc(C(=O)COC(=O)c2cccnc2SC)c1C | 2.23 µM (active)
9 | CSc1ccc(C(=O)c2[nH]c(=O)[nH]c2C)cc1 | 31.5 µM (active)
10 | C=CCn1c(C)cc(C(=O)COC(=O)c2n[nH]c(=O)c3ccccc23)c1C | 2.81 µM (active)
11 | O=C(CSc1ncnc2sccc12)N1CCCCC1 | 15.8 µM (active)
12 | COc1cc(/C=C(\C#N)C(=O)Nc2cccc(C(=O)O)c2)ccc1OCc1ccc(Cl)cc1 | 8.89 µM (active)
13 | Nc1ccc(/C=C/c2ccc3cccnc3c2)cc1 | 0.5 µM (active)
14 | CC1CCC(NC(=O)CN2C(=O)NC(C)(C)C2=O)CC1 (stereo not drawn) | inactive
15 | Cc1ccc(NC(=O)c2ccc(OC(=O)c3ccco3)cc2)cc1 | 11.5 µM (active) and 14.1 µM (active)
16 | O=C(NCc1cccs1)c1cc(-c2ccccc2)on1 | 11.5 µM (active) and 7.06 µM (active)
17 | COCC(C)n1c(C)cc(C(=O)COC(=O)c2cc(=O)[nH]c3ccccc23)c1C (stereo not drawn) | 2.23 µM (active)
18 | O=C(COc1ccccc1F)Nc1ccc(-c2nc3ccccc3s2)cc1 | 5 µM (active)
19 | COc1ccc(/C=C/C(=O)O/N=C(\N)c2ccccn2)cc1OC | 14.1 µM (active)

Row | SMILES | Potency
20 | N#Cc1ccc(-c2ccc(-c3nc4ccccc4c(=O)[nH]3)o2)cc1 | inactive
21 | CCOC(=O)c1c(C)[nH]c(C(=O)NNC(=O)c2ccccc2F)c1C | 12.5 µM (active)
22 | O=c1cc(-c2ccccc2)oc2ccc(Br)cc12 | 11.2 µM (active)
23 | Cc1noc(C)c1-c1ccc2ncnc(NCc3ccc(F)c(F)c3)c2c1 | 15.8 µM (active)
24 | CN(C)c1cccc(C(=O)NNC(=O)CN2C(=O)C3CC=CCC3C2=O)c1 (stereo not drawn) | 7.91 µM (active)
25 | Cc1ccc2c(c1)sc1nc(=O)n(-c3ccccc3)c(=O)n12 | 3.54 µM (active)
26 | Cc1c(C(=O)Nc2nccs2)oc2ccc(Br)cc12 | 11.2 µM (active)
27 | O=C(Cc1ccc(OCCCc2ccccc2)cc1)NO | 15.8 µM (active)
28 | O=C(NOCc1ccccc1)c1ccccc1 | 8.88 µM (active)
29 | CCCCCCC[C@@H](C/C=C/CCC(=O)N(C)C/C(=C/Cl)C/C(=C\C(=O)N1CC(OC)=CC1=O)OC)OC | 1.99 µM (active)
30 | Cc1ccccc1-c1nnc(SCC(=O)Nc2cccnc2Cl)o1 | 3.15 µM (active)
31 | Cc1cc(C(=O)Nc2ccc(Br)cn2)sc1C | 2.5 µM (active)
32 | N#C/C(=C\c1cccnc1)c1ccccn1 | inactive
33 | COc1ccccc1NC(=O)CSc1nnc(-c2ccccc2)o1 | 2.5 µM (active)
34 | C(=C\c1ccc2ccccc2n1)/c1ccc2ccccc2n1 | 0.792 µM (active)
35 | COc1ccccc1/C=C/c1nc2ccccc2o1 | 3.53 µM (active)
36 | Oc1cc2cc(-c3csc(-c4ccc(F)cc4)n3)cc3c2n1CCC3 | 6.28 µM (active)
37 | CCCCCn1ncc2c3sc(C)cc3n(C)c2c1=O | 12.5 µM (active)
38 | Cn1cccc1C(=O)Nc1ccc(N2CCOCC2)cc1 | 7.05 µM (active)
